HttQ103 aggreg: inhibitors of mutant huntingtin aggregate formation in PC12 cells; AID 1688; Potency, µM (series often up to 46.1 µM), hits mostly inhibitors; PC12 HttQ103-GFP aggregates, Acumen cytometry, 40 h; 1.1% of 220,000 active; note: nearly all actives have a fitted effect of over 60% in size
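Steps: seed 1500 PC12 HTTQ103-GFP cells/well; add tebufenozide, 100 nM final; add compound titration; add ATPLite reagent; quantify GFP aggregates by laser scanning cytometry.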
ALDH1A1 inh: ALDH1A1 (human) enzyme inhibition; P00352; Purified ALDH1A1, NADH fluorescence, propionaldehyde substrate; Potency, µM (titrated, usually from 75.3 µM), actives largely listed as inhibitors; 7.3% of 220,000 active; AID 1030; active = well fitted inhibition curve with a large enough effect, not every such curve was filed as active; inconclusive = small, poorly fitted or top-dose-only effect, or another doubt; inactive = no such curve, though single readings can be large or run the other way
Target sequence (P00352 whole entry, looked up): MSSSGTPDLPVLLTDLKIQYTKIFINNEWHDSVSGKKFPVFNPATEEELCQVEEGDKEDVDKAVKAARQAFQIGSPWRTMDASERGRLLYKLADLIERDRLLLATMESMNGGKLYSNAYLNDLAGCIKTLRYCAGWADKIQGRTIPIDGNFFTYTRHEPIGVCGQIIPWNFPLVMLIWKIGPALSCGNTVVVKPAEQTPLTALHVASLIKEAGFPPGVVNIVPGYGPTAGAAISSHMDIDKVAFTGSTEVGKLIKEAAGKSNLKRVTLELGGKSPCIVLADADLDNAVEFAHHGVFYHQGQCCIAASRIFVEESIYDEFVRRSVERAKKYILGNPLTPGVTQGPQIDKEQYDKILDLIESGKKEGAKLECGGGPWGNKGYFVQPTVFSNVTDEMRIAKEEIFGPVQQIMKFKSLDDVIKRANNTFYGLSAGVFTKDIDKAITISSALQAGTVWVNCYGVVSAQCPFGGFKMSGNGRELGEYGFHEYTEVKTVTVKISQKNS
HTT ATP protect: protects HTT-Q103 PC12 cells, measured by ATP; PC12 HTT-Q103 induced, cytoprotection, ATP luminescence, 40 h; Potency, µM (doses to about 56.4 µM), most hits filed as activators; 0.14% of 230,000 active; AID 1471; note: nearly all actives have a fitted effect of over 45% in size
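Huntington model: PC12 line, ecdysone-inducible HTTQ103 exon1–GFP, tebufenozide 100 nM. Test articles in a dose series. Endpoint luminescence from cellular ATP.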
IMPase cell inh: membrane-permeable compound that blocks inositol monophosphatase; P97697; CHO-M1 cells, IP1 accumulation, HTRF TR-FRET ratio; inhibition (IP1 accumulation), % at 46.1 µM; 120,000 tested, under 10 active; active = well fitted curve in the direction sought with a large enough effect in the signal ratio, not every such curve was filed as active; inconclusive = small, poorly fitted or top-dose-only effect, or a change in a side signal; inactive = no such curve, though single readings can be large or run the other way; the % refers to the signal ratio;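 note: cells stimulated with carbachol in lithium chloride buffer; higher means more IMPase inhibition seen as more IP1 and lower FRET ratio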
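CHO-M1 cells (CHO stably expressing M1 receptor), compound up to 46 uM final, stimulated with carbachol (50 uM as added) in buffer with 50mM LiCl, pH 7.4, 30 min at 37C. Cytosolic IP1 read by TR-FRET; AC50 from Hill fits.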
HPGD inh: HPGD (human) dehydrogenase inhibition; 4.3% of 150,000 active; Potency, µM, hits mostly inhibitors; purified HPGD, NADH fluorescence kinetic, PGE2 substrate; P15428; active = well fitted inhibition curve with a large enough effect, not every such curve was filed as active; inconclusive = small, poorly fitted or top-dose-only effect, or another doubt; inactive = no such curve, though single readings can be large or run the other way
Target sequence (P15428 whole entry, looked up): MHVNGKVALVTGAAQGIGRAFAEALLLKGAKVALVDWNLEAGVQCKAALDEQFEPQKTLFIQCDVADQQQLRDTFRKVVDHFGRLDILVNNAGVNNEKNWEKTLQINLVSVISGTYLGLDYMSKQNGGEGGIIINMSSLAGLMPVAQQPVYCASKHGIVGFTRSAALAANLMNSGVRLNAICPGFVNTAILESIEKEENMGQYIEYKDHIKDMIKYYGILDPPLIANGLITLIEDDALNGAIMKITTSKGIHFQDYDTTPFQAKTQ
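20 nM HPGD preincubated 15 min at room temperature with compound in 50 mM Tris-HCl pH 8, 0.01% Tween 20. Started with 1 mM NAD+ and 30 uM prostaglandin E2; NADH fluorescence (360/450 nm) read 5 times over 30-s intervals, last minus first.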
IMPase Li cell: membrane-permeable IMPase blocker, potentiated with lithium; 0.35% of 210,000 active; CHO-M1 cells, IP1 TR-FRET (IP-One), carbachol + lithium; Potency, µM (top dose mostly 59.4 µM), most hits filed as inhibitors;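 note: IP1 builds up when IMPase is blocked and the TR-FRET signal falls; nearly all actives have a fitted effect of over 50% in size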
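Readout is a homogeneous TR-FRET IP1 immunoassay (Ex 320, Em 665 and 620), where raised cytosolic IP1 lowers signal. Cells were CHO-M1 treated 30 min at 37C with test compounds plus a little lithium; AC50 values came from Hill-equation fitting.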
Hits are given with their value; n = inactive; u = inconclusive; x = no result shown; [ ] = dose if it differs, or a comment. Only some compounds are listed: those with a hit (about 9.4% of all), similar ones and a draw of the others. Unless noted, calls come from the whole dose curve; as a rule, active = well fitted curve in the direction sought with a large enough effect; inconclusive = small, poorly fitted or top-dose-only effect, or another doubt; inactive = no such curve, though single readings can be large; an effect the other way counts as inactive or inconclusive.

SMILES	HttQ103 aggreg	ALDH1A1 inh	HTT ATP protect	IMPase cell inh	HPGD inh	IMPase Li cell
Cc1ccc(NC(=O)Cn2cccc2)cc1C	n	n	n	n	u	n
O=C(c1ccc2c(=O)n(C3CCCC3)c(=S)[nH]c2c1)N1CCCCCC1	n	u	n	x	x	n
O=C(NCc1ccco1)c1cccc(-c2nnc(-c3ccccc3)o2)c1	n	u	n	n	13µM	n
N[C@@]1(C(=O)O)CO[C@H]2[C@H](C(=O)O)[C@H]21	x	n	n	x	n	n
c1cncc(-c2nc(N3CCCCCC3)c3ccccc3n2)c1	n	1.4µM	n[0.074 µM]	n	n	n
Cc1sc2ncnc(OCC(=O)Nc3ccc4c(c3)OCCO4)c2c1C	n	20µM	n	n	n	n
CC(=O)Nc1ccc(S(=O)(=O)Nc2nc3ccc([N+](=O)[O-])cc3s2)cc1	n	14µM	n[10 µM]	x	x	n
O=C(NN1CCN(Cc2ccccc2)CC1)c1ccc(N2CCOCC2)c([N+](=O)[O-])c1	n	2.2µM	n	x	x	n
COc1cccc(-c2nc(-c3ccccc3)[nH]c(=O)c2C#N)c1	u	n	n	n	15.8µM	n
CCNc1ncc2nc(-c3ccccc3)c(=O)n(C)c2n1	x	u	n	x	x	u
O=C1CC(N2CCN(c3cccc(C(F)(F)F)c3)CC2)C(=O)N1c1ccccc1F (stereo not drawn)	n	20µM	n	n	n	n
Cc1oc(-c2ccccc2)cc1C(=O)Nc1ccc2ccccc2c1	n	31.6µM	n	n	u	n
O=C1C2C3C=CC(CNS(=O)(=O)c4ccccc4[N+](=O)[O-])(O3)C2C(=O)N1c1ccccc1 (stereo not drawn)	u	0.89µM	x	x	x	n
Cc1cc(C)cc(Oc2ccc(NC(=O)C3CC=CCC3C(=O)O)cc2)c1 (stereo not drawn)	n	2.8µM	x	x	x	n
Cc1c(Cl)cccc1NC(=S)NC1CC1	n	u	x	x	n	n
C/C(=N/NC(=O)CNc1ccc(C)cc1)c1ccc(Br)s1	u	14µM	n[10 µM]	n	n	n
Cc1ccccc1-n1c(-c2ccoc2C)n[nH]c1=S	n	n	x	x	n	n
C[C@@H](COc1ccc(/C=C\c2ccccc2)cc1)[N+](C)(C)C	x	x	n[1.9 µM]	n	x	x
CCCN1C(=O)/C(=N\OCC(=O)Nc2ccc(C(C)C)cc2)c2ccccc21	n	0.501µM	n[10 µM]	x	n	n
O=C(C1COc2ccccc2O1)N1CCCC1 (stereo not drawn)	n[9.22 µM]	u	n	n	13µM	n
CCC(C)NC(=S)N1CCN(C)CC1 (stereo not drawn)	n	22µM	n	x	x	n
O=C(NCCC1=CCCCC1)NC12CC3CC(CC(C3)C1)C2	22µM	u	n[10 µM]	n	n	n
COc1ccccc1NC(C#N)c1ccccc1OCc1ccccc1 (stereo not drawn)	n	18µM	x	x	n	n
S=C(NCC1CCCO1)NC1CC1 (stereo not drawn)	n	n	n	x	x	n
Cc1ccc(CNC(=O)c2ccc(N3CCc4ccccc43)c([N+](=O)[O-])c2)cc1	n	u	n[10 µM]	x	n	n
SMILES	HttQ103 aggreg	ALDH1A1 inh	HTT ATP protect	IMPase cell inh	HPGD inh	IMPase Li cell
C[C@H]1[C@H](C)CC[C@@]2(C(=O)O)CC[C@]3(C)C(=CC[C@@H]4[C@@]5(C)CC[C@H](O)C(C)(C)[C@@H]5CC[C@@]43C)[C@@H]12	x	x	n	x	x	x
c1coc(CNc2nc3nonc3nc2NCc2ccco2)c1	11.2µM	n	n[10 µM]	n	n	n
CCc1nc(N2CCN(C(=O)c3ccco3)CC2)c2c3c(sc2n1)CCCC3	n	u	n	n	n	n
CC(C)(C)c1ccc(C(=O)Nc2cc(-c3nc4ccccc4o3)ccc2Cl)cc1	x	x	x	n	x	x
COc1ccc2c(c1)CCc1c(C(=O)N3CCCCCC3)noc1-2	n	u	n	n	10µM	n
COc1ccc(NC(=O)c2ccccc2NC(=O)COc2ccccc2)cc1	u	n	n	n	n	n
COc1ccc2c(C=O)cn(C)c2c1	n[9.22 µM]	2.24µM	n[10 µM]	x	x	n
Cc1cccc(-n2ncc3c(N4CCCC4)ncnc32)c1	n	u	n[0.074 µM]	u	n	n
Cc1ccc(S(=O)(=O)Oc2ccc(/C=N/NC(=O)c3cccnc3)cc2)cc1	n[9.22 µM]	13µM	u	x	x	n
CCc1ccc2oc(-c3ccc(NC(=O)c4cccc(Cl)c4Cl)cc3)nc2c1	x	x	x	n	x	x
CCOC(=O)N1CCC(N2C(=O)c3ccc(C(=O)NC4CCCCCC4)cc3C2=O)CC1	x	x	n	x	x	x
[N-]=[N+]=CC(=O)COC(=O)c1ccccc1	x	n[13.5 µM]	n[10 µM]	x	n	n
Cc1ccc(C(=O)C2=C(O)C(=O)N(c3ncccn3)C2c2ccc(F)cc2)o1 (stereo not drawn)	n[9.22 µM]	x	n[10 µM]	x	x	x
O=C(Oc1ccccc1)C1O[C@@H]1c1ccccc1 (stereo partly drawn)	x	n	x	x	n	n
Cc1ccnc(SCC(=O)N2CCN(c3ccccc3)CC2)n1	n	u	n[10 µM]	n	n	n
COc1nc(-c2ccccc2)c2c(c1C#N)CC(C)(C)OC2	n	u	n	n	n	n
COc1ccccc1N1CCN(CC(=O)Nc2cc(F)ccc2C)CC1	n	18µM	n	n	n	n
COc1ccc(/C=C2/C(=O)ON=C2c2ccccc2)cc1OC	n	22µM	n	n	10µM	n
COc1ccc(/C=C/C(=O)Nc2ccc(Cl)cc2Cl)cc1	x	x	x	n	x	x
CC(=O)c1ccc(NCCC(=O)c2ccccc2)cc1	n	6.3µM	n	x	x	n
CC1=NN(c2ccc(Br)cc2)C(=O)/C1=C/c1cccs1	n	2.24µM	n	n	14.1µM	n
C/C(Cl)=C\Cn1c(N2CCCCCC2)nc2c1c(=O)n(C)c(=O)n2C	n	3.5µM	n[10 µM]	n	n	n
CCOC(=O)CNC(=O)O[C@@H]1C(=O)c2cc(Br)ccc2O[C@H]1c1cccc(OC)c1	x	n	n	x	n	n
N#Cc1c(-c2ccc(F)cc2)cc(-c2ccccc2)nc1SCC(=O)NCC(=O)O	n[9.22 µM]	8.9µM	n[10 µM]	x	x	x
[O-]/C(=C(\C(=S)Nc1ccc(SC(F)F)cc1)[n+]1cccc(CO)c1)c1ccc(Cl)s1	u	u	x	x	x	n
O=C(CSc1nc2[nH]ncc2c(=O)n1-c1ccccc1)N1CCCCCC1	n	5µM	n	x	x	n
O=S(=O)(Nc1nc2ccccc2nc1N1CCc2ccccc2C1)c1ccc(Cl)cc1	u	u	n[10 µM]	x	n	n
CC(C)C1=CC2=CC[C@H]3[C@@](C)(CCC[C@]3(C)C(=O)O)[C@@H]2CC1	x	x	n	x	x	x
COc1ccc(C(=O)Cn2nnc(-c3ccccc3NC(=O)C3CCCCC3)n2)cc1	12.6µM	0.282µM	n	n	n	n

Screens: PubChem BioAssay, National Center for Advancing Translational Sciences (NCATS)
